Calls of active or inactive are those of the source. Rule for the calls: active = hit-call score of the fitted dose curve at least 0.9, where 1 is the maximum; inactive = score below 0.9.
Legend:
[1] = read-out: Interferon-gamma inducible Protein 10 (IP10), CXCL10 (gene 3627); assay: BSK_hDFCGF_IP10: BioMAP Diversity Plus: hDFCGF Assay for Interferon-gamma inducible Protein 10 (IP10) Biomarker Activity (AID 2283053); conditions: primary human foreskin fibroblasts; actives raise or lower the signal
Procedure, shortened: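 ELISA read-out of IP-10 (CXCL10) from primary human skin fibroblasts, 24 h after compound addition. Gain or loss of signal versus DMSO baseline, bidirectional curve fitting.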

[2] = read-out: Urokinase-type plasminogen activator receptor (uPAR), PLAUR (gene 5329); assay: BSK_CASM3C_uPAR: BioMAP Diversity Plus: CASM3C Assay for Urokinase-type plasminogen activator receptor (uPAR) Biomarker Activity (AID 2283054); conditions: primary human coronary artery smooth muscle cells; actives raise or lower the signal;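 note: cell-surface uPAR protein level quantified by ELISA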
[3] = read-out: Vascular cell adhesion molecule 1 (VCAM1), VCAM1 (gene 7412); assay: BSK_CASM3C_VCAM1: BioMAP Diversity Plus: CASM3C Assay for Vascular cell adhesion molecule 1 (VCAM1) Biomarker Activity (AID 2283055); conditions: primary human coronary artery smooth muscle cells; actives raise or lower the signal;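 note: VCAM-1 protein level quantified by ELISA on the cells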
[4] = read-out: Epidermal growth factor receptor (EGFR), EGFR (gene 1956); assay: BSK_hDFCGF_EGFR: BioMAP Diversity Plus: hDFCGF Assay for Epidermal growth factor receptor (EGFR) Biomarker Activity (AID 2283057); conditions: primary human foreskin fibroblasts; actives raise or lower the signal
Procedure, shortened: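 ELISA readout of EGFR on human dermal fibroblasts (primary foreskin cells), 24 h post-dosing; bidirectional curve fit vs DMSO baseline, gain or loss of signal scored.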

[5] = read-out: Interleukin-8 (IL8), CXCL8 (gene 3576); assay: BSK_hDFCGF_IL8: BioMAP Diversity Plus: hDFCGF Assay for Interleukin-8 (IL8) Biomarker Activity (AID 2283058); conditions: primary human foreskin fibroblasts; actives raise or lower the signal
Procedure, shortened: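 ELISA read-out of IL-8 from primary human foreskin fibroblast cultures taken 24 h after dosing; values are bidirectional fits relative to DMSO vehicle.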

[6] = BSK_hDFCGF_Proliferation: Cell Proliferation Assessment in the BioMAP Diversity Plus: hDFCGF Assay (AID 2283059); conditions: primary human foreskin fibroblasts;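 note: curves fitted for both rise and fall of signal versus DMSO baseline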
Procedure, shortened: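 Steps: dose primary human dermal fibroblasts (foreskin); […] fix in 10% TCA; stain with 0.1% SRB; read 560 nm; fit gain or loss of signal against DMSO.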

[7] = read-out: Macrophage colony-stimulating factor (MCSF), CSF1 (gene 1435); assay: BSK_hDFCGF_MCSF: BioMAP Diversity Plus: hDFCGF Assay for Macrophage colony-stimulating factor (MCSF) Biomarker Activity (AID 2283060); conditions: primary human foreskin fibroblasts; actives raise or lower the signal
Procedure, shortened: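 ELISA read-out of M-CSF in human dermal foreskin fibroblast cultures, 24 h after chemical dosing; gain or loss of signal fitted bidirectionally relative to DMSO baseline.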

[8] = BSK_hDFCGF_SRB: Viability Assessment in the BioMAP Diversity Plus: hDFCGF Assay (AID 2283061); conditions: primary human foreskin fibroblasts;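 note: cells exposed to compound for 24 h before the read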
Procedure, shortened: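 Primary human foreskin fibroblasts; 24 h post-dose; fixed 10% TCA, stained 0.1% SRB, A560 read; total protein as overt cytotoxicity measure; curves fit bidirectionally vs DMSO control.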

[9] = read-out: Monokine induced gamma interferon (MIG), CXCL9 (gene 4283); assay: BSK_hDFCGF_MIG: BioMAP Diversity Plus: hDFCGF Assay for Monokine induced gamma interferon (MIG) Biomarker Activity (AID 2283063); conditions: primary human foreskin fibroblasts; actives raise or lower the signal
Procedure, shortened: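 Fibroblasts (human foreskin, primary) dosed, 24 h, MIG by ELISA; fit bidirectional vs DMSO.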

[10] = read-out: Vascular cell adhesion molecule 1 (VCAM1), VCAM1 (gene 7412); assay: BSK_hDFCGF_VCAM1: BioMAP Diversity Plus: hDFCGF Assay for Vascular cell adhesion molecule 1 (VCAM1) Biomarker Activity (AID 2283065); conditions: primary human foreskin fibroblasts; actives raise or lower the signal;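 for AC50: VCAM-1 protein level quantified by ELISA after 24 h chemical exposure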
Procedure, shortened: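 ELISA read-out of VCAM-1 on human skin fibroblasts, 24 h post-dose; gain or loss of signal fitted bidirectionally against DMSO baseline.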

[11] = read-out: Plasminogen activator inhibitor-1 (PAI1), SERPINE1 (gene 5054); assay: BSK_hDFCGF_PAI1: BioMAP Diversity Plus: hDFCGF Assay for Plasminogen activator inhibitor-1 (PAI1) Biomarker Activity (AID 2283066); conditions: primary human foreskin fibroblasts; actives raise or lower the signal
Procedure, shortened: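 ELISA readout of PAI-1 from primary human skin fibroblast cultures, 24 h after compound addition. Gain or loss of signal was fitted bidirectionally against DMSO baseline.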

[12] = read-out: Intercellular Adhesion Molecule 1 (ICAM1), ICAM1 (gene 3383); assay: BSK_KF3CT_ICAM1: BioMAP Diversity Plus: KF3CT Assay for Intercellular Adhesion Molecule 1 (ICAM1) Biomarker Activity (AID 2283067); conditions: primary human keratinocytes with fibroblasts; actives raise or lower the signal
Procedure, shortened: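 ELISA readout of ICAM-1; KF3CT human skin co-culture (keratinocytes + foreskin fibroblasts), 24 h post-dose; gain/loss fit vs DMSO baseline.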

[13] = read-out: Interferon-gamma inducible Protein 10 (IP10), CXCL10 (gene 3627); assay: BSK_KF3CT_IP10: BioMAP Diversity Plus: KF3CT Assay for Interferon-gamma inducible Protein 10 (IP10) Biomarker Activity (AID 2283068); conditions: primary human keratinocytes with fibroblasts; actives raise or lower the signal
Procedure, shortened: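 KF3CT co-culture (keratinocytes + foreskin fibroblasts), 24 h compound, IP-10 by ELISA; bidirectional fit vs DMSO baseline.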

[14] = BSK_KF3CT_SRB: Viability Assessment in the BioMAP Diversity Plus: KF3CT Assay (AID 2283069); conditions: primary human keratinocytes with fibroblasts;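 note: total protein by sulforhodamine B staining as a cytotoxicity measure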
Procedure, shortened: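 Cytotoxicity was gauged by SRB staining (0.1% SRB, 10% TCA fixation, 560 nm) of parallel cultures at 24 h. The cells were primary human skin keratinocytes co-cultured with fibroblasts, and activity was fitted in both directions against DMSO.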

[15] = read-out: Interleukin-1 alpha (IL1a), IL1A (gene 3552); assay: BSK_KF3CT_IL1a: BioMAP Diversity Plus: KF3CT Assay for Interleukin-1 alpha (IL1a) Biomarker Activity (AID 2283070); conditions: primary human keratinocytes with fibroblasts; actives raise or lower the signal
Procedure, shortened: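 IL-1a was detected by ELISA 24 h after chemical treatment of a co-culture of human skin keratinocytes and foreskin fibroblasts. Gain or loss of signal was fitted against the DMSO baseline.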

[16] = read-out: TIMP metallopeptidase inhibitor 2 (TIMP2), TIMP2 (gene 7077); assay: BSK_KF3CT_TIMP2: BioMAP Diversity Plus: KF3CT Assay for TIMP metallopeptidase inhibitor 2 (TIMP2) Biomarker Activity (AID 2283071); conditions: primary human keratinocytes with fibroblasts; actives raise or lower the signal
Procedure, shortened: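 ELISA readout of TIMP-2 in keratinocyte plus foreskin fibroblast co-cultures (human skin primary cells), 24 h post-dose. Gain or loss of signal fitted relative to DMSO.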

[17] = read-out: Transforming growth factor beta 1 (TGFb1), TGFB1 (gene 7040); assay: BSK_KF3CT_TGFb1: BioMAP Diversity Plus: KF3CT Assay for Transforming growth factor beta 1 (TGFb1) Biomarker Activity (AID 2283072); conditions: primary human keratinocytes with fibroblasts; actives raise or lower the signal
Procedure, shortened: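 Read-out: ELISA for TGF-b1 in keratinocyte/foreskin fibroblast human skin co-culture, 24 h after dosing; bidirectional curve fit vs DMSO baseline; gain or loss of signal scored.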

[18] = read-out: TIMP metallopeptidase inhibitor 1 (TIMP1), TIMP1 (gene 7076); assay: BSK_hDFCGF_TIMP1: BioMAP Diversity Plus: hDFCGF Assay for TIMP metallopeptidase inhibitor 1 (TIMP1) Biomarker Activity (AID 2283062); conditions: primary human foreskin fibroblasts; actives raise or lower the signal
Procedure, shortened: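 ELISA readout of TIMP-1 from human dermal foreskin fibroblast cultures 24 h post-dosing. Curves were fitted in both directions against DMSO baseline, with SRB total-protein staining in parallel cultures as a cytotoxicity check.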

[19] = read-out: Matrix Metallopeptidase 1 (MMP1), MMP1 (gene 4312); assay: BSK_hDFCGF_MMP1: BioMAP Diversity Plus: hDFCGF Assay for Matrix Metallopeptidase 1 (MMP1) Biomarker Activity (AID 2283064); conditions: primary human foreskin fibroblasts; actives raise or lower the signal
Procedure, shortened: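 MMP1 levels quantified by ELISA 24 h after dosing human dermal fibroblast cultures, with parallel SRB total-protein staining for overt cytotoxicity. Data fitted in both directions against DMSO baseline.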

Measured: AC50

Cc1nccn1-c1ccc(Sc2cccc(C3(C(N)=O)CCOCC3)c2)cc1
active: [1] 10.2 µM | [3] 14.9 µM | [6] 4.15 µM | [9] 6.44 µM | [10] 3.25 µM
not listed: [18] | [19]
inactive: all other assays above

NNC(=O)c1ccncc1
not listed: [19]
inactive: all other assays above

O=C(NO)C1(NS(=O)(=O)c2ccc(Oc3ccc(F)cc3)cc2)CCOCC1
not listed: [16] | [18]
inactive: all other assays above

O=C(O)c1cccc(C[C@@H]2COc3ccc(OCc4nc5cc(F)ccc5s4)cc3[C@@H]2O)c1
active: [7] 13.8 µM
not listed: [16] | [18]
inactive: all other assays above

OCc1ccccc1
not listed: [16] | [19]
inactive: all other assays above

Cc1cccc(O)c1C
not listed: [16] | [18] | [19]
inactive: all other assays above
